From PubChem BioAssay come the findings set out here.

Calls of active or inactive are those of the source. How the calls were made is not given here.

The experiment deals with Pantothenate synthetase (Mycobacterium tuberculosis (strain ATCC 25618 / H37Rv)) (UniProt P9WIL5). The experiment in a line: Recombinant Mtb pantothenate synthetase (PanC) inhibitors, coupled enzyme, confirmatory (AID 375).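 Further: 0% = full reaction with vehicle and 100% = no enzyme background.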 To be noted: coupled enzyme assay; at 10 µM, active compounds read high.
Pantothenate synthetase (Mycobacterium tuberculosis (strain ATCC 25618 / H37Rv)), sequence (P9WIL5 whole entry, looked up): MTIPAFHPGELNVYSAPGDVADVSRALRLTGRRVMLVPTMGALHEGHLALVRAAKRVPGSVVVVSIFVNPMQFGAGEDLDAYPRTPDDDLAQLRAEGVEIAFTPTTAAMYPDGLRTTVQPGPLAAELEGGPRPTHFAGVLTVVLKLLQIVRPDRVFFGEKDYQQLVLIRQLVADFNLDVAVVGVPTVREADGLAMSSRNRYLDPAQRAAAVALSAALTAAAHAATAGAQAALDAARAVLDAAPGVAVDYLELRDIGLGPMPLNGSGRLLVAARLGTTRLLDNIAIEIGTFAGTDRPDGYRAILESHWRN
A word on the inhibition: it is the change of the read-out against control, counted positive when it falls. Consider `Nc1cc(N)cc(-c2nc3ccccc3o2)c1`, for which the inhibition is 4% (inactive). Next, `Cc1nnc(SCC(=O)Nc2cc(C(F)(F)F)ccc2N2CCOCC2)o1`: 0% (inactive).

For the molecule `O=C1CC(N2CCN(c3cccc(C(F)(F)F)c3)CC2)C(=O)N1c1ccccc1` (centres undefined), the inhibition was 0% (inactive). With `COc1ccc(Nc2nc(OC)nc(N3CCN(c4ccc(OC)cc4)CC3)n2)cc1`, the inhibition is 1% (inactive). The figure for `CCC(=O)Nc1ccc(Cl)c(NC(=O)C(C)C)c1` is 3% (inactive). The figure for `CCOC(=O)N1CCN(C(c2ccc(Cl)cc2)c2sc3nc(C)nn3c2O)CC1` (centres undefined) is 0% (inactive); for `O=C(Nc1ccc(Cl)cc1C(=O)O)c1ccc2c(c1)C(=O)N(Cc1ccco1)C2=O` it is 0% (inactive); for `CCC(=O)N1CCNC(=O)C1CC(=O)Nc1ccc(C)c(Cl)c1` (centres undefined) it is 0% (inactive). Turning to `COc1ccc(CNc2oc(-c3ccccc3)nc2C#N)cc1`, the inhibition was 5% (inactive).

Turning to `CCCCC(NS(=O)(=O)c1ccc(OC)cc1)C(=O)O` (centres undefined), the inhibition is 0% (inactive). Next, `O=C(O)c1ccc2c(c1)N(Cc1ccccc1F)C(=O)c1ccccc1S2=O` (centres undefined): 0% (inactive); `O=S(=O)(NCc1ccccn1)c1ccc2c(c1)OCCO2`: 0% (inactive); `COC(=O)c1sc(NC(=O)c2ccoc2C)nc1C`: 0% (inactive). Next, `CC1=C(C(=O)OC(C)C)C(C2CC=CCC2)NC(=O)N1` (centres undefined): 6% (inactive). The figure for `CCOC(=O)CN1CC23C=CC(O2)C(C(=O)NCc2ccc(F)cc2)C3C1=O` (centres undefined) is 0% (inactive); for `Cc1ccc(C)n1-c1ccc(N2CCOCC2)cc1` it is 0% (inactive).

For `COc1cccc(-c2csc3nnc(SCC(=O)c4ccc(NC(C)=O)cc4)n23)c1`, the inhibition was 1% (inactive).

Turning to `CC(=O)O[C@@]12CO[C@@H]1C[C@H](O)[C@@]1(C)C(=O)[C@H](O)C3=C(C)[C@@H](OC(=O)[C@H](O)[C@@H](NC(=O)OC(C)(C)C)c4ccccc4)C[C@](O)([C@@H](OC(=O)c4ccccc4)[C@H]21)C3(C)C`, the inhibition is 0% (inactive). As for `Cc1ccc(S(=O)(=O)C2(C(=O)Nc3cccnc3)CC2)cc1`, the inhibition is 1% (inactive).

Turning to `Cc1ccc(NC2=NC(c3ccccc3)n3c(nc(C)cc3=O)N2)cc1` (centres undefined), the inhibition is 13% (inactive). The figure for `Cc1ccc(-c2noc(CCC(=O)NC3CCCc4ccccc43)n2)cc1` (centres undefined) is 2% (inactive).

In the case of `O=C(Nc1ccccc1N1CCN(C(=O)c2ccc(Cl)cc2)CC1)c1cc2ccccc2o1`, the inhibition was 3% (inactive). For `CCOc1ccc2c(c1)c1nnc(SCC(=O)N3CCC(C)CC3)nc1n2C`, the inhibition was 1% (inactive). The figure for `CN1CCN(c2oc(COc3ccc(-c4ccccc4)cc3)nc2C#N)CC1` is 0% (inactive).

Turning to `Cc1noc(C)c1C(=O)N1CCN(C(=O)c2sc3cc(Cl)ccc3c2Cl)CC1`, the inhibition was 7% (inactive). Next, `COc1ccc(S(=O)(=O)Nc2ccc(Cl)cn2)c(C)c1C`: 1% (inactive); `COc1ccc(CC(=O)OCc2nnc(C3COc4ccccc4O3)o2)cc1OC` (centres undefined): 0% (inactive); `COc1ccccc1OCc1ccc(C(=O)Nc2ccncc2)o1`: 2% (inactive). The figure for `Cc1nc(CCNS(=O)(=O)c2cccs2)cs1` is 0% (inactive).

With `CCS(=O)(=O)c1ccc(S(=O)(=O)CC)s1`, the inhibition was 0% (inactive). Next, `O=C(O)c1cc2cc(F)ccc2[nH]1`: 2% (inactive).

For `COc1cccc(NC(=O)C2CCCN2C(=O)Nc2cccc(F)c2)c1` (centres undefined), the inhibition was 0% (inactive). Next, `Cc1ccc(-n2c(C)cc3c2CCCC3=O)cc1`: 0% (inactive); `CCOc1ccc(N(CC)C(=O)COc2cc(=O)n(C)c3ccccc23)cc1`: 0% (inactive).

As to `CC(C)CC(OC(=O)c1cccs1)C(=O)NCc1ccco1` (centres undefined), the inhibition is 0% (inactive). For the molecule `O=C(CN1C(=O)CCS(=O)(=O)c2ccccc21)Nc1cccc(F)c1`, the inhibition is 5% (inactive).

As for `COc1ccc(-n2nnnc2SCC(=O)c2ccc(O)c(O)c2)cc1`, the inhibition is 0% (inactive). The figure for `CC(=O)Nc1cccc(Oc2nc(C)cc(C)c2C#N)c1` is 1% (inactive); for `CC1CNCCN1S(=O)(=O)c1cccc2cnccc12` (centres undefined) it is 5% (inactive).
